USP28 block: inhibitors of human USP28 deubiquitinase; purified USP28, Ub-rhodamine cleavage fluorescence, 30 min; inhibition, % at 25 µM; 47,000 compounds, 3% hits; Q96RU2; AID 1645857
USP30 inh: inhibitors of human USP30 deubiquitinase. Q70CQ3. AID 1645860. purified USP30, Ub-rhodamine cleavage fluorescence. inhibition, % at 25 µM. 47,000 compounds, 5.3% hits
Target sequence (Q70CQ3 whole entry, looked up): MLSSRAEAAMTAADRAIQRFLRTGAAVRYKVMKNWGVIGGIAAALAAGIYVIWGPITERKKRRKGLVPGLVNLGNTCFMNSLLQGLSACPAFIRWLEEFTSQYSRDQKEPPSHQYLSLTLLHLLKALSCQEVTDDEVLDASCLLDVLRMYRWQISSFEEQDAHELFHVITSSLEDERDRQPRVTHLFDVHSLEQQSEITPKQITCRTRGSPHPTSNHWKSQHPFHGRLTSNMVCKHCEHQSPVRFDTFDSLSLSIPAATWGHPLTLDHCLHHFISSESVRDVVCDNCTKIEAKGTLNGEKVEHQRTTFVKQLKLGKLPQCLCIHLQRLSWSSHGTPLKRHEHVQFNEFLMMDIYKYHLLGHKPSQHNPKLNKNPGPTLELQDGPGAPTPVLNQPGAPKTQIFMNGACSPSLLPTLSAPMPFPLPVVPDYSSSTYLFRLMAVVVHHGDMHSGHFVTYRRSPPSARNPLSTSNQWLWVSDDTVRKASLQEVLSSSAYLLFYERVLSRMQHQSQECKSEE
USP17 block: blocks human USP17 ubiquitin-rhodamine cleavage; purified USP17, Ub-rhodamine cleavage fluorescence, 3 h; inhibition, % at 50 µM; 47,000 compounds, 6.5% hits; A8MUK1
OTUD3 block: inhibitors of human OTUD3 deubiquitinase; purified OTUD3, Ub-rhodamine fluorescence, 2 h; AID 1645858; Q5T2D3; 47,000 compounds, 0.7% hits; inhibition, % at 25 µM
An asterisk follows results filed as active; i = inactive; nt = no result given. An excerpt weighted towards active compounds, which were near 11% of everything screened. Rule as the data show it: active = inhibition above about 30%; inactive = the rest.

SMILES | USP28 block | USP30 inh | USP17 block | OTUD3 block
CC(Oc1ccc(F)cc1)c1nnc(C2(c3ccc(F)cc3)CCOCC2)o1 (centres undefined) | 5 | -4 | 8 | -1
CCC(C)N(CCNC(=O)CC1Oc2ccccc2NC1=O)C1CCCCC1 (centres undefined) | -8 | -10 | -12 | -1
CC(C)CN1CCS(=O)(=O)[C@@H]2CCN(C(=O)c3cccc(Cl)c3)CC[C@@H]21 | 10 | 29 | -1 | 10
COc1ccc(/C=C/C(=O)Nc2ccc(C)cn2)cc1 | nt | nt | 70* | 1
COc1ccc(CCC(=O)Nc2ccc(C)c(S(=O)(=O)Nc3ccccc3OC)c2)cc1 | 1 | 6 | 5 | 0
COc1ccc(NC(=O)CCS(=O)(=O)c2ccc3c(c2)SCC(=O)N3)cc1Cl | -16 | -81 | -29 | -11
CCOc1ccccc1-c1noc(CCn2c(=O)[nH]c3ccccc3c2=O)n1 | 11 | 35* | 10 | 9
Cc1nc(NC(=O)c2ccc(F)cc2)nc2cc3c(cc12)OCO3 | 0 | -228 | 36* | 0
CC(NC(=O)Cn1c(NCc2ccccc2)nc2ccccc21)C12CC3CC(CC(C3)C1)C2 (centres undefined) | -8 | -7 | -2 | -8
COc1ccc(S(=O)(=O)N2CCN(C)CC2)cc1-c1noc(C2CCCCC2)n1 | -8 | -4 | -8 | -3
O=C(NCC1(c2ccccc2F)CCOCC1)[C@@H]1C[C@@H]2C=C[C@H]1C2 | -9 | 4 | -16 | -7
C=C(CC[C@@H](C)[C@H]1CC[C@@H]2[C@]1(C)C[C@@H](O)[C@@]13C[C@@]14C(=O)C[C@H](O)[C@@](C)(C(=O)O)[C@@H]4C(=O)C[C@]23O)C(C)C | 32* | 20 | 35* | 0
c1ccc(CCN2CCn3c(nc4ccccc43)C2)cc1 | -226 | i | -156 | -178
Cc1ccc(NC(=O)c2cc(-c3ccncc3)n[nH]2)c(C)c1 | 6 | 16 | 2 | 6
Cc1ccc(Nc2nc(Nc3ccc(F)cc3)nc3nccnc23)cc1C | -228 | i | -123 | -178
COc1cccc(OC)c1C(=O)Nc1c(NCc2ccccc2)c2ccccc2oc1=O | 18 | 17 | 30* | 13
COc1ccc(N(CC(=O)Nc2cccc(F)c2)S(=O)(=O)c2ccc(OC)c(OC)c2)cc1 | 20 | 51* | 36* | 22
O=C(NCc1ccc(-c2nc3cnccc3o2)cc1)c1ccccc1Br | 14 | 25 | 68* | 13
COc1ccccc1-c1noc2ncnc(N(Cc3ccco3)CC3CCCO3)c12 (centres undefined) | 17 | 36* | 18 | 21
COc1cccc(-c2nc(-c3cn(Cc4ccc(C)cc4)nn3)no2)c1 | 8 | 9 | 4 | 2
Cc1nc(-c2ccccn2)sc1C(=O)Nc1ccc(C#N)cc1 | 12 | 54* | 8 | 4
C=Cc1ccc(Cn2cccc(S(=O)(=O)N3CCCC3)c2=O)cc1 | 49* | -59 | 63* | 0
O=C(CC(c1cccc(F)c1)n1cccc1)NCc1ccc(Cl)cc1 (centres undefined) | 14 | 38* | 5 | 13
COc1ccc(-c2cc3ncnc(N(C)Cc4ccco4)c3s2)cc1 | -37 | -155 | -14 | -28
Cc1ccc(OCc2nc(C)c(C(=O)NCC3CCCO3)s2)cc1 (centres undefined) | -5 | -22 | -11 | -7
SMILES | USP28 block | USP30 inh | USP17 block | OTUD3 block
COc1ccc2cc3c(nc2c1)OC(=O)N(Cc1ccccc1)C3 | 23 | 39* | 29 | 9
O=C(Nc1ccc2c(c1)CCC2)c1cc2ccccc2oc1=O | 0 | 12 | 13 | 3
N#Cc1cccc(C(=O)NC2CCN(c3cc(-c4ccccc4)[nH]n3)CC2)c1 | -29 | -61 | -29 | -25
CC(C)NC(=O)C1CCc2nc(N3CCN(C(=O)C4CCC4)CC3)sc2C1 (centres undefined) | -2 | 9 | -1 | -4
O=C(Nc1cccc(N2CCn3c(nc4ccccc43)C2)c1)c1cccc(Br)c1 | nt | nt | 30* | 3
Cc1ccccc1NC(=O)CNc1ccc(C#N)cc1 | 0 | -7 | -7 | -6
COc1ccc(S(=O)(=O)N2CCc3ccccc32)cc1C(=O)Nc1ccc2[nH]c(=O)[nH]c2c1 | 37* | 87* | 27 | -4
C=C1CCC[C@]2(C)C[C@H]3OC(=O)[C@H](CNCCc4ccccc4OC)C3CC12 (some centres undefined) | 11 | 47* | 7 | 18
Cc1cccc(NC(=O)Cn2c(=O)n(Cc3ccc(F)cc3)c(=O)c3sccc32)c1 | 15 | 35* | 69* | 17
CCc1ccc(NC(=O)c2cccc(-n3cnnc3)n2)cc1 | 0 | -1 | -4 | 0
CN1CCN(Cc2cccnc2)C(=O)C12CCN(Cc1ccc[nH]1)CC2 | 55* | -14 | 46* | 6
Cc1ccc(-c2cn(CC(=O)N3CCN(c4ccccn4)CC3)c(=O)o2)cc1 | 20 | 36* | 77* | 11
O=C(CN1CCCCCC1)Nc1cc([N+](=O)[O-])ccc1Cl | 21 | 28 | 45* | 0
